The full list was thinned out, with hits kept by preference.
KDM5B inhibitor – Primary screen for KDM5B Histone Demethylases FDH-coupled qHTS | Lysine-specific demethylase 5B (Homo sapiens), Q9UGL1 | KDM5B demethylase, FDH-coupled NADH fluorescence (FDH is formaldehyde dehydrogenase) | Potency, µM (doses to about 57.7 µM), usual class: inhibitors | 220,000 compounds, 2.6% hits | AID 1347165, 2019; active means well fitted inhibition curve with a large enough effect; further: nearly all actives have a fitted effect of over 70% in size
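KDM5BΔAP (200 nM final) in 50 mM HEPES pH 7.5, 0.01% Tween-20 was preincubated 10 min at RT with compound over a concentration range. Substrate mix (H3K4me3 12.5 µM, α-KG 25 µM, Fe²⁺, ascorbate, NAD⁺, FDH) was added, and NADH fluorescence change over 30 min gave dose-response curves.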
Each line names hits and unclear results; the compound was inactive in the other large screens.

CCc1ccc(CNC(=O)c2cc3c(N4CCCC4)nc(C)cn3n2)cc1	KDM5B inhibitor 25µM
O=C(NCCn1cccn1)C1CCC(=O)N(CC2CCCCC2)C1 (stereo unspecified)	none
CC(O)(C#CCN1CCCCC1)C1CC2C=CC1C2 (stereo unspecified)	none
Cn1ncc2c(-c3ccc([S+](C)(=O)[O-])cc3)cc(C(=O)NCc3ccc(F)cc3)nc21	KDM5B inhibitor 79µM
Cc1ccc(C2Cn3nnc(C(=O)N4CCN(C(=O)c5c(F)cccc5F)CC4)c3CO2)cc1 (stereo unspecified)	none
O=C(c1cccc(Cl)c1)N1CCC2(CC1)N=C(c1ccc(Br)cc1)NO2	none
COc1ccc(-c2nc3cnccn3c2NCCC(=O)N2CCCCCC2)cc1	KDM5B inhibitor 28µM
O=C1CC(c2ccccc2)N(C(=O)C2CC2)CCCN(C(=O)Cc2c[nH]c3ccccc23)CCN1 (stereo unspecified)	none
COc1cccc(NC(=O)N2CCOc3ccc(Cl)cc32)c1	none
COC1CCC(C(=O)N2CCc3c(n(Cc4cccnc4)n(-c4ccccc4)c3=O)C2)CC1 (stereo unspecified)	none
CCNC(=O)CN1CCN(C(C(=O)O)c2c[nH]c3ccccc23)CC1 (stereo unspecified)	none
O=C(c1ccc(N2CC3CC(C2)[C@H]2CCCC(=O)N2C3)nc1)N1CCOCC1 (stereo partly specified)	none
O=C(NC1CC1)c1ccc(CN(C2CC2)S(=O)(=O)c2ccc3c(c2)CCCC3)cc1	none
CN1CCN(c2cc(=O)c3ccnc(-c4cccc(CO)c4)c3o2)CC1	KDM5B inhibitor 28.2µM
Oc1ccccc1CN1CCOC[C@H]1c1ncc(-c2cccc(Cl)c2)[nH]1	none
CC(C)CCNC(=O)c1ccc(-c2ccc(N3CCSCC3)nc2)cc1	KDM5B inhibitor 22.4µM
CC(=O)NCCNC(=O)c1cc2cc(C)ccc2nc1C	none
Cc1cc2cc(NC(=O)c3cccc(C)c3C)ccc2[nH]1	none
CC(C)CCN(C1CCOCC1)C1CCN(S(=O)(=O)c2cccnc2)CC1	none
COc1ccc2[nH]c(CNc3cc(C4CC(N)C4)nc(C)n3)cc2c1 (stereo unspecified)	KDM5B inhibitor 20µM
CN(CC(=O)NC(=O)NCCC1=CCCCC1)C1CCCCC1	none
O=C(c1ccc(OCc2cn3ccccc3n2)cc1)N1CCN(C(=O)c2cccs2)CC1	none
N#Cc1ccc(Cn2c(CN3CCCCC3)nc3scc(-c4cccs4)c3c2=O)cc1	none
OCCCNC(=S)Nc1ccc(Br)cc1	none
CONC(=O)c1cccc(C#N)c1	none
COc1ccc(Nc2nc(NCc3ccc4c(c3)OCO4)nc3nccnc23)cc1	none
O=Cc1cc(Br)c2c(c1)OCCCO2	none
CN(C)C(=O)c1ccc(NC(=O)c2cc(Br)c(Br)s2)cc1	none
O=C(Nc1cccc(-c2nnc3n2CCCC3)c1)NC1CCCC1	none
Cc1nn2c(c1-c1ccnn1C(C)C)N(C(=O)C(C)C)CCC2	none
c1ccc(-c2nc(CC3CCNC3)no2)cc1 (stereo unspecified)	none
Cc1ccc(C2=NC3(CCN(C(=O)c4ccc5c(c4)OCO5)CC3)ON2)cc1	none
CS(=O)(=O)c1ccc(F)c(NC(=O)CCCc2cccs2)c1	none
O=C(Nc1c(NC2CCCC2)c2ccccc2oc1=O)c1ccc(Br)o1	none
COc1ccc(/C=C/C(=O)c2cc(C)ccc2OC(=O)c2cccs2)cc1OC	none
O=C(COC(=O)C1C=CCCC1)c1ccc(Cl)cc1 (stereo unspecified)	none
COc1cc(Cl)c(C)cc1NC(=O)Cn1ccn2nc(-c3ccc(F)cc3)c(CO)c2c1=O	none
CC(SC1CCCC1)C(=O)Nc1cccc(Cl)c1 (stereo unspecified)	none
CCN(Cc1ccncc1)C(=O)c1c(OCC2CC2)cc(=O)n2c1CCCCC2	none
CCn1ccc(C(=O)N2CC(Oc3ccc(-c4nc(-c5ccccc5)no4)cc3)C2)n1	none
CCC(Cn1ccnc1)NC(=O)c1cccc(NCc2ccc(F)cc2)c1 (stereo unspecified)	KDM5B inhibitor 20µM
COCCNc1nc2cc(C(=O)N[C@@H]3CC[C@@H](N)C3)ccc2n1C	KDM5B inhibitor 22.4µM
CCCCc1cn(CC2CCN(C(=O)c3ccsc3)CC2)nn1	none
COc1ccc(C(C)=O)cc1CO/N=C/c1ccc(OC(F)F)cc1	none
Fc1ccc(Cc2nc3nccc(-c4cccnc4)n3n2)cc1	none
O=C(Cn1ncc2ccccc2c1=O)Nc1ncc(Cc2ccc(C(F)(F)F)cc2)s1	none
COc1ccc2[nH]c3c(c2c1)CCN(C)C31CCN(C(=O)c2ccncc2)CC1	none
COc1cccc(-c2nc(-c3c(C)noc3C)cc3c2cc(C)n3C)c1OC	KDM5B inhibitor 35.5µM
CN(C)C(=O)c1nc(-c2ccc(S(C)(=O)=O)cc2)c2ccccn12	none
COc1cc(Br)cc2cc(-c3nc(-c4ccccc4C)no3)c(=O)oc12	none
COc1cc(F)ccc1-c1ccnc2nc(C3CCCO3)nn12 (stereo unspecified)	KDM5B inhibitor 28µM
O=C(CCc1ccc(-c2ccc(Cl)cc2)[nH]1)N[C@@H]1C[C@@H]2OCC[C@@H]21	KDM5B inhibitor 32µM
Cn1cc(CN2Cc3c(cc(N4CCOCC4)nc3-c3cccc(F)c3)C2=O)cn1	KDM5B inhibitor 35µM
O=c1c2nc(-c3ccc(F)cc3)ccc2ncn1Cc1ccccn1	KDM5B inhibitor 32µM
O=C(c1cccs1)N1CCN(Cc2ccc(=O)n(CC3CC3)c2)CC1	none
COc1ccc(-c2coc3cc(OCC(=O)N4CCC(=O)CC4)ccc3c2=O)cc1	none
CCN1CCN(C(=O)c2ccc3nccn3c2)CC1	none
O=C1c2cnc(-c3cccc(CO)c3)nc2OCCN1Cc1ccccc1	none
COc1ccc(CNC(=O)c2nn(-c3ccccc3C)c(=O)cc2OC)cc1	none
Cc1ccc(C(=O)Nc2ccc(O)c(-c3nc4cc(C)ccc4o3)c2)cc1	none
Cc1cc(C(F)(F)F)nc(CCNC(=O)C2CC3(CCNCC3)CN2)n1 (stereo unspecified)	none
CCC1c2nccn2CCCN1C(=O)c1ccc(OC)nc1OC (stereo unspecified)	none
Cc1cc(C)c(CNC(=O)c2cc(-c3ccccc3O)cc3c2OCCN3C(C)C)c(=O)[nH]1	KDM5B inhibitor 25µM
COc1ccc2cc(C(=O)N3CCC(C(=O)N4CCCC4)CC3)[nH]c2c1	none
c1ccc(-c2cc(NC3CCCC3)nc3ccccc23)cc1	none
CC(C)(C)NC(NC(=O)c1ccccc1Cl)C(Cl)(Cl)Cl (stereo unspecified)	none
Clc1ccc(CNCCOc2ccccn2)cc1	none
COc1ccc(-c2nc3c(c(-c4ccccc4)n2)CN(C(C)=O)CC3)cc1	KDM5B inhibitor 28µM
COc1ccc(OC)c(S(=O)(=O)Nc2cc(C(=O)NC(C)C)ccc2N2CCNCC2)c1	none
O=C(Cc1c[nH]c2ccccc12)N1CCC(N2C(=O)C(O)C23CCCCC3)CC1 (stereo unspecified)	none
Cc1ccc(NC(=O)c2cc(Cl)cc(Cl)c2)nc1	none
Cc1cccc(C(C)C)c1NC(=O)/C=C/c1ccc(F)cc1	none
CNC(=O)C1CCN(Cc2nc3ccccc3c(C)c2C(=O)OC)CC1	none
COc1ccc(NC(=O)CCc2ncc(-c3ccccc3F)o2)cc1Cl	none
Cc1ccnc(NC(=O)c2cc(-c3ccncc3)nc3ccccc23)c1	none
Cc1ccc(NC(=O)C(=O)NCCN2CCN(C(=O)c3ccc(C(C)(C)C)cc3)CC2)cc1	none
CCN(CC)c1ccc(NS(=O)(=O)c2cc(C)cc(C)c2)cc1C(=O)O	none
CSc1ccc(NC(=O)Cc2cccs2)cc1	none

Screening data: PubChem, National Center for Advancing Translational Sciences (NCATS)
